Structures are written as SMILES.

The test system of the experiment is Sonic hedgehog protein (Shh). Kind of experiment: Sonic hedgehog microarray binding compounds – biochemical, small-molecule microarray, 635/667 nm fluorescence, primary screen (AID 1151).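 Also: Shh protein binding to compounds spotted on small-molecule microarray slides; score combines spot fluorescence intensity with signal-to-noise across triplicate slides.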 The settings on record: 635 nm fluorescence, higher = more signal.
For `COC(=O)CC=C[C@@H](C)[C@@H](C=NOC(C)CN1CCCCc2nc(C)c(C)cc21)OC` (stereo partly specified), the composite z-score turned out to be 1.79. `CCOC(=O)[C@H](CC(C)C)NC(=O)CCC1CC(OC(=O)NCc2ccc3c(c2)OCO3)CC2(CCCC(COC(=O)NCCc3ccc(Cl)cc3)O2)O1` (stereo partly specified) registered a composite z-score of 1.86. Take `CC(CCN1CCc2nc(-c3ccccc3)c(-c3ccccc3)cc2C1)=NO[C@H](C)c1cn([C@H](CO)Cc2ccccc2)nn1`: the composite z-score is 0.565. Take `CC(CCC(=O)OC[C@H]1O[C@H](C#Cc2ccccc2)C=C[C@@H]1Oc1ccc(C)cc1)=NO[C@H](C)c1cn([C@@H]2COC[C@H]2O)nn1`: the composite z-score was 0.39. Then `CC(CCN1CCc2nc(-c3ccccc3)c(-c3ccccc3)cc2C1)=NOC(C)CN1CCCc2nc(C)c(C)cc21` (stereo unspecified), with 0.667.

In turn, `CCC1=NOC(CCC2CC(OC(=O)NCc3cccc4c3OCO4)CC3(CCCC(COC(=O)NCCc4ccc(Cl)cc4)O3)O2)C1` (stereo unspecified) gave a composite z-score of 0.358.

On to `CCOC(=O)CCN1C(=O)[C@H]2[C@@H]3C(=CC[C@H]2C1=O)C(=O)[C@H]1O[C@H]1[C@H]3O`, for which the composite z-score is -0.87. Then `CON=C(C)CCC(=O)OC[C@H]1O[C@H](C#Cc2ccccc2)C=C[C@@H]1Oc1ccc(C)cc1`, with 0.597. In turn, `Cc1cc2c(nc1C)CCCCN2CC(O)CN1CCCc2nc(-c3ccc(Br)cc3)ccc21` (stereo unspecified) had a composite z-score of 1.1. Then `COC(=O)[C@H](C)NC(=O)CCC1CC(OC(=O)NCc2cccc3ccccc23)CC2(CCCC(COC(=O)NCCc3ccccc3OC)O2)O1` (stereo partly specified), with 0.963; and `CC#CCOCCC=C1c2ccccc2[C@@H](OC)[C@@H]1C`, with 0.584.

With `CCO[C@H](c1cc(OC)cc([N+](=O)[O-])c1OC)[C@H](C)[C@@H](OC)[C@H](C)C=CCC(=O)OC`, the composite z-score worked out at 0.628.

In turn, `O=C1[C@H]2[C@H]3[C@H](O)[C@H](O)CC(=NOC[C@@H](O)COCc4ccco4)[C@@H]3CC[C@H]2C(=O)N1c1cccc(Oc2ccccc2)c1` came in with a composite z-score of 0.537. With `COC(=O)[C@@H]1CC[C@H](C)[C@@H](c2ccc(Br)cc2)N1C[C@@H](O)CN=[N+]=[N-]` the figure was 0.581; with `CCOC(=O)[C@H](Cc1ccccc1)NC(=O)CCC1CC(OC(=O)NCc2cccc3ccccc23)CC2(CCCC(COC(=O)NCC3CCCCC3)O2)O1` (stereo partly specified), 0.955.

Consider `C#CCCCON=C1[C@H]2CCn3c(=O)n([C@@H](CC)c4ccccc4)c(=O)n3[C@H]2[C@H](O)[C@@H]2O[C@H]12`, for which the composite z-score was found to be 0.441. The compound `C[C@@H]1C=CCC(=O)OC[C@H](C)C(=O)N[C@@H](Cc2ccccc2)C(=O)OC1` registered a composite z-score of 0.638.

In turn, `Cc1ccc2[nH]c3nc(CCCn4ccnc4-c4ccccc4)nnc3c2c1` displayed a composite z-score of 1.18. With `CC(CCN1CCc2nc(-c3ccccc3)c(-c3ccccc3)cc2C1)=NO[C@@H](C)c1cc(-c2c(C)cc(C)cc2C)no1` the figure was -0.387; with `O=C1[C@H]2CCn3c(=O)n(Cc4cc5c(cc4Cl)OCO5)c(=O)n3[C@H]2[C@H](O)[C@@H]2O[C@H]12`, 0.853.

In the case of `CCCNC(=O)OC[C@H]1O[C@H](CCON=C[C@@H](NS(=O)(=O)c2ccc(C)cc2)[C@H](C)C=CCC(=O)OC)C=C[C@@H]1Oc1ccc(OC)cc1`, the composite z-score is -0.0635. Turning to `CCN1C(=O)[C@H]2[C@H]3[C@H](O)[C@H](O)CC(=NOCC[C@@H]4C=C[C@H](OC(C)=O)[C@@H](COC(C)=O)O4)[C@@H]3CC[C@H]2C1=O`, the composite z-score worked out at 0.55.

For the compound `COc1ccc(O[C@H]2C=C[C@@H](c3ccccc3)O[C@@H]2COC(=O)CCC(C)=NOC[C@@H](O)COCc2ccco2)cc1`, the composite z-score is -1.09. For the compound `CC(C)[C@@H](OCc1ccccc1)[C@H](C)C=NOC[C@@H](O)[C@H]1O[C@@H]2OC(C)(C)O[C@@H]2[C@H]1O`, the composite z-score is 0.587. With `O=C1C2=CC[C@H]3C(=O)N(Cc4ccccc4)C(=O)[C@H]3[C@H]2[C@H](O)[C@@H]2O[C@H]12` the figure was -0.575; with `COC(=O)[C@H](C)NC(=O)CCC1CC(OC(=O)NCc2ccc3c(c2)OCO3)CC2(CCCC(COC(=O)NCc3ccccc3)O2)O1` (stereo partly specified), 1.38. In the case of `CC(C)CON=C1C[C@@H](O)[C@@H](O)[C@@H]2[C@@H]3C(=O)N(Cc4ccccc4)C(=O)[C@@H]3CC[C@H]12`, the composite z-score came to 0.503.

Turning to `O=C1[C@H]2[C@H]3[C@H](O)[C@H](O)CC(=NO[C@@H]4O[C@H](CO)[C@@H](O)[C@H](O)[C@H]4O)[C@H]3CC[C@H]2C(=O)N1c1ccc(F)cc1F`, the composite z-score was -0.704. `CC(=O)OC[C@H]1O[C@@H](ON=C2[C@H]3CCn4c(=O)n(-c5ccccc5)c(=O)n4[C@H]3[C@H](O)[C@@H]3O[C@H]23)[C@H](OC(C)=O)[C@@H](OC(C)=O)[C@@H]1OC(C)=O` displayed a composite z-score of 1.23. Take `C#CCCCON=C1C[C@@H](O)[C@@H](O)[C@@H]2[C@@H]3C(=O)N([C@@H](C)c4ccccc4)C(=O)[C@@H]3CC[C@@H]12`: the composite z-score was found to be 0.0938.

In turn, `O=C1[C@H]2[C@H]3[C@H](O)[C@H](O)CC(=NOC[C@@H](O)COCc4ccco4)[C@@H]3CC[C@H]2C(=O)N1C1CCCCC1` displayed a composite z-score of 1.94.

Compound `C[C@]12CCC3c4ccc(OCC5CO5)cc4CCC3C1CC[C@@H]2O` (stereo partly specified) displayed a composite z-score of -0.0357.

Take `CCOC(=O)CCN1C(=O)[C@H]2[C@H]3[C@H](O)[C@H](O)CC(=NO[C@@H]4O[C@H](CO)[C@@H](O)[C@H](O)[C@H]4O)[C@H]3CC[C@H]2C1=O`: the composite z-score came out at 0.493. In turn, `C=CCOCC1CN2[C@@H](CC[C@@H](C)[C@@H]2c2ccc(Br)cc2)C(=O)O1` (stereo partly specified) showed a composite z-score of 0.257. Consider `CO[C@H]1COC(=O)[C@H](C)COC(=O)[C@@H](OCc2ccccc2)C=C[C@@H]1C`, for which the composite z-score worked out at 0.307. Consider `CC(C)=NOC(C)CN1CCCc2nc(C)c(C)cc21` (stereo unspecified), for which the composite z-score was 1.35.
